Results from PubChem BioAssay AID1159580 (chemical genetic matrix, 2015).
Screen size: about 5,500 compounds; about 2,000 (36%) were called active. Roughly 18% stayed inconclusive and do not appear here. The list shows a part of the results. Values without a mark were called inactive. Rule as the data show it: active = normalized growth mostly below about 0.91 (no sharp cut-off); inconclusive = no clear call, values can overlap the other calls; inactive = mostly above about 0.92.

Assay: chemical genetic growth profiling, strain panel (AID 1159580);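 also: tested at 20 µM; growth read once vehicle control cultures reached saturation at 30 °C; 1 = growth at the plate median or of vehicle wells; lower values mean less growth of the strain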
Conditions: S. cerevisiae deletion strains, growth OD
[1] = locus YDL101C, strain DUN1, active compounds read low
[2] = locus YHR030C, strain SLT2, active compounds read low

**Q.** With `O=C(NCCSCc1ccco1)c1ccc(Cl)cc1` as the molecule, how does the normalized growth (locus YAL013W, strain DEP1, active compounds read low) read?
**A.** 0.976

**Q.** And the normalized growth (locus YBR229C, strain ROT2, active compounds read low)?
**A.** 0.991

**Q.** What about the normalized growth [1] of the same molecule?
**A.** 0.976

**Q.** And the normalized growth (locus YDR150W, strain NUM1, active compounds read low)?
**A.** 0.815

**Q.** And the normalized growth (locus YEL061C, strain CIN8, active compounds read low)?
**A.** 0.994

**Q.** What about the normalized growth (locus YGR078C, strain PAC10, active compounds read low) of the same molecule?
**A.** 0.989

**Q.** And the normalized growth [2]?
**A.** 0.587 (active)

**Q.** What about the normalized growth (locus YHR087W, strain rtc3, active compounds read low) of the same molecule?
**A.** 1

**Q.** What about the normalized growth (locus YJL187C, strain SWE1, active compounds read low) of the same molecule?
**A.** 1

**Q.** What about the normalized growth (locus YJR043C, strain POL32, active compounds read low) of the same molecule?
**A.** 0.975

**Q.** What about the normalized growth (locus YJR075W, strain HOC1, active compounds read low) of the same molecule?
**A.** 1.05

**Q.** What about the normalized growth (locus YKL190W, strain CNB1, active compounds read low) of the same molecule?
**A.** 1

**Q.** And the normalized growth (locus YLR039C, strain RIC1, active compounds read low)?
**A.** 1.31 [resistant] (active)

**Q.** And the normalized growth (locus YLR058C, strain SHM2 (second series), active compounds read low)?
**A.** 0.96

**Q.** What about the normalized growth (locus YLR085C, strain ARP6, active compounds read low) of the same molecule?
**A.** 1

**Q.** And the normalized growth (locus YLR262C, strain YPT6, active compounds read low)?
**A.** 1.19 [resistant] (active)

**Q.** And the normalized growth (locus YML094W, strain GIM5, active compounds read low)?
**A.** 0.989

**Q.** And the normalized growth (locus YMR219W, strain ESC1, active compounds read low)?
**A.** 0.98

**Q.** What about the normalized growth (locus YMR263W, strain SAP30, active compounds read low) of the same molecule?
**A.** 0.981

**Q.** What about the normalized growth (locus YNL128W, strain TEP1, active compounds read low) of the same molecule?
**A.** 0.983

**Q.** And the normalized growth (locus YNL153C, strain GIM3, active compounds read low)?
**A.** 0.984

**Q.** What about the normalized growth (locus YNL298W, strain CLA4 (second series), active compounds read low) of the same molecule?
**A.** 0.968

**Q.** And the normalized growth (locus YNL322C, strain KRE1, active compounds read low)?
**A.** 0.988

**Q.** And the normalized growth (locus YNR030W, strain Alg12, active compounds read low)?
**A.** 0.982

**Q.** What about the normalized growth (locus YPL055C, strain LGE1, active compounds read low) of the same molecule?
**A.** 0.962

**Q.** What about the normalized growth (locus YPL241C, strain CIN2, active compounds read low) of the same molecule?
**A.** 0.975

**Q.** What about the normalized growth (locus YPR135W, strain CTF4, active compounds read low) of the same molecule?
**A.** 1.02

**Q.** What does the source list for `O=C(NCCSCc1cccc(C(F)(F)F)c1)Nc1cccc(C(F)(F)F)c1`?
**A.** normalized growth (locus YAR019C, strain CDC15, active compounds read low): 0.999; normalized growth (locus YBL105C, strain PKC1, active compounds read low): 1; normalized growth (locus YBR135W, strain CKS1, active compounds read low): 0.994; normalized growth (locus YBR136W, strain MEC1, active compounds read low): 0.998; normalized growth (locus YBR160W, strain CDC28, active compounds read low): 0.997; normalized growth (locus YDL017W, strain CDC7, active compounds read low): 1; normalized growth (locus YDL028C, strain MPS1, active compounds read low): 0.996; normalized growth [1]: 1.01; normalized growth (locus YDL108W, strain KIN28, active compounds read low): 0.999; normalized growth (locus YDL132W, strain cdc53, active compounds read low): 0.99; normalized growth (locus YDL214C, strain PRR2, active compounds read low): 1.01; normalized growth (locus YDR052C, strain DBF4, active compounds read low): 1.01; normalized growth (locus YDR054C, strain cdc34, active compounds read low): 0.995; normalized growth (locus YDR226W, strain ADK1, active compounds read low): 1; normalized growth (locus YDR477W, strain SNF1, active compounds read low): 1.01; normalized growth (locus YER123W, strain YCK3, active compounds read low): 1.02; normalized growth (locus YER133W, strain GLC7, active compounds read low): 1.02; normalized growth (locus YFL009W, strain cdc4, active compounds read low): 0.992; normalized growth (locus YFL029C, strain CAK1, active compounds read low): 0.991; normalized growth (locus YFR003C, strain YPI1, active compounds read low): 1; normalized growth (locus YFR019W, strain FAB1, active compounds read low): 1; normalized growth (locus YFR028C, strain CDC14, active compounds read low): 0.997; normalized growth (locus YGR040W, strain KSS1, active compounds read low): 1; normalized growth (locus YGR052W, strain FMP48, active compounds read low): 1.18; normalized growth (locus YGR092W, strain DBF2, active compounds read low): 1; normalized growth [2]: 1.15; normalized growth (locus YHR079C, strain IRE1, active compounds read low): 1.11; normalized growth (locus YHR082C, strain KSP1, active compounds read low): 1.18; normalized growth (locus YHR205W, strain SCH9, active compounds read low): 0.989; normalized growth (locus YIL147C, strain SLN1, active compounds read low): 1; normalized growth (locus YJL095W, strain BCK1, active compounds read low): 1.17; normalized growth (locus YJL128C, strain PBS2, active compounds read low): 0.954; normalized growth (locus YJL157C, strain FAR1, active compounds read low): 1.01; normalized growth (locus YJR016C, strain ILV3, active compounds read low): 1.01; normalized growth (locus YJR066W, strain TOR1 (second series), active compounds read low): 0.993; normalized growth (locus YJR066W, strain TOR1, active compounds read low): 1.21; normalized growth (locus YKL048C, strain ELM1, active compounds read low): 0.983; normalized growth (locus YKL067W, strain YNK1, active compounds read low): 1.01; normalized growth (locus YKL101W, strain HSL1, active compounds read low): 0.997; normalized growth (locus YKL193C, strain SDS22, active compounds read low): 1; normalized growth (locus YKL203C, strain TOR2, active compounds read low): 1.09; normalized growth (locus YLR113W, strain HOG1, active compounds read low): 1.07; normalized growth (locus YLR133W, strain CKI1, active compounds read low): 0.997; normalized growth (locus YLR403W, strain SFP1, active compounds read low): 0.999; normalized growth (locus YML070W, strain DAK1, active compounds read low): 1.01; normalized growth (locus YMR001C, strain CDC5, active compounds read low): 0.996; normalized growth (locus YMR205C, strain PFK2 (second series), active compounds read low): 1.01; normalized growth (locus YMR277W, strain FCP1, active compounds read low): 0.999; normalized growth (locus YNL006W, strain LST8, active compounds read low): 1; normalized growth (locus YNL020C, strain ARK1, active compounds read low): 0.988; normalized growth (locus YNL161W, strain CBK1, active compounds read low): 1; normalized growth (locus YNL183C, strain NPR1, active compounds read low): 1.15; normalized growth (locus YNL207W, strain RIO2, active compounds read low): 1.01; normalized growth (locus YNL222W, strain SSU72, active compounds read low): 0.998; normalized growth (locus YNL307C, strain MCK1 (second series), active compounds read low): 0.997; normalized growth (locus YOL078W, strain AVO1, active compounds read low): 0.995; normalized growth (locus YOL136C, strain PFK27, active compounds read low): 0.992; normalized growth (locus YOR061W, strain CKA2, active compounds read low): 0.986; normalized growth (locus YOR119C, strain RIO1, active compounds read low): 1.04; normalized growth (locus YOR231W, strain MKK1, active compounds read low): 1.1; normalized growth (locus YOR329C, strain SCD5, active compounds read low): 1; normalized growth (locus YPL031C, strain PHO85, active compounds read low): 1.01; normalized growth (locus YPL153C, strain RAD53, active compounds read low): 1.02; normalized growth (locus YPL204W, strain HRR25, active compounds read low): 1.01; normalized growth (locus YPL209C, strain IPL1, active compounds read low): 0.997; normalized growth (locus YPL256C, strain CLN2, active compounds read low): 1.11; normalized growth (locus YPR025C, strain CCL1, active compounds read low): 0.999; normalized growth (locus YPR106W, strain ISR1, active compounds read low): 0.992; normalized growth (locus YPR111W, strain DBF20, active compounds read low): 0.986; normalized growth (strain NNK1, active compounds read low): 0.994; normalized growth (strain TSCII, active compounds read low): 0.995
